According to PubChem BioAssay AID720518 (National Center for Advancing Translational Sciences (NCATS), 2013):
Results filed as inconclusive are left out. Values without a mark were called inactive. Calls come from the whole dose curve.

Assay: qHTS for Inhibitors of Cell Surface uPA Generation: Wild-type Protective Antigen (WT-PrAg) Counterscreen for Cherry-picked Compounds; note: 0% is about no effect
Conditions: cells, WT protective antigen toxicity counterscreen; series mostly up to 115 µM; activity (protection): at the top concentration

| SMILES | activity (protection) |
| --- | --- |
| Cc1ccc(-n2nc3c(c2NC(=O)c2ccc4c(c2)OCO4)CS(=O)C3)c(C)c1 (stereo not given) | 2.92% |
| O=C(COC(=O)Cn1cnc2ccccc21)NCc1ccc(F)cc1 | 0.472% |
| CS(=O)(=O)c1ccc(Cl)c(NC(=O)COC(=O)CNC(=O)c2cccs2)c1 | -0.596% |
| Cc1nc2nc(C)c(NS(=O)(=O)c3ccc(Cl)cc3)c(=O)n2[nH]1 | 2.63% |
| CCOc1ccc(Cl)cc1/C=N/NC(=O)c1ccccc1 | -0.125% |
| CCOCCCn1c(SCC(=O)Nc2cc(OC)ccc2OC)nc2ccccc2c1=O | -2.4% |
| O=C1C[C@@H]2CCN3C(=O)CCC[C@@H]([C@H]23)[C@H]1Cc1ccccc1 | -0.693% |
| NC(=O)CC[C@H](NC(=O)c1ccc(F)cc1)C(=O)OCC(=O)Nc1c(F)c(F)c(F)c(F)c1F | -0.726% |
| CCCCn1c(N)c(N(Cc2ccccc2OC)C(=O)COc2ccc(C)cc2)c(=O)[nH]c1=O | -0.778% |
| CC(C)c1ccc(C2/C(=C(\O)c3ccc4c(c3)OCCO4)C(=O)C(=O)N2CCN2CCOCC2)cc1 (stereo not given) | -0.545% |
| CC(C)CN(C(=O)CN1CCC(C)CC1)c1c(N)n(CC(C)C)c(=O)[nH]c1=O | 0.779% |
| COc1cc(/C=C(/C#N)C(=O)Nc2ccccc2)ccc1OCc1ccc(C(=O)O)cc1 | 0.55% |
| COc1ccc(NC(=O)CCNS(=O)(=O)c2ccccc2F)cc1S(=O)(=O)N1CCOCC1 | -0.848% |
| COc1ccc(NC(=O)c2cccnc2N2CCOCC2)cc1 | 0.0263% |
| OCCN(Cc1ccccc1)CC(O)COc1ccc2c(c1)OCO2 (stereo not given) | -0.0373% |
| CC(C)(C)S(=O)(=O)N1C[C@H]2CC/C=C\C/C(c3ccccc3)=C\2[C@@H]1CCO | -0.255% |
| COc1ccc(CNCCC2(C(C)C)CCOC(C)(C)C2)cc1 (stereo not given) | -0.773% |
| Cc1c(C(=O)N(Cc2ccccc2Cl)C2CCS(=O)(=O)C2)oc2ccccc12 (stereo not given) | -2.16% |
| COc1ccc(C(=O)NNC(=O)Cc2ccc(Cl)cc2)cc1 | 1.34% |
| Cc1cc(C)cc(NC(=O)COC(=O)CCn2c(C)csc2=O)c1 | 0.0327% |

| SMILES | activity (protection) |
| --- | --- |
| CCCCCn1c(=O)c(C(=O)Nc2ccccn2)c(O)c2ccccc21 | -2.18% |
| CC(=O)n1cc(/C=N/NC(=O)c2ccc([N+](=O)[O-])cc2)c2ccccc21 | -1.78% |
| Cc1ccc(C(=O)NNC(=O)CNc2cccc(Cl)c2)cc1 | -0.357% |
| CCNC(=S)NNC(=O)C(c1ccccc1)c1ccccc1 | 0.86% |
| COc1ccc(C)cc1NC(=O)CSCc1cc(=O)n2c(C)csc2n1 | 0.0603% |
| COc1ccc(N2CCN(C(=O)COc3ccc4c(C)c(C)c(=O)oc4c3C)CC2)cc1 | -1.1% |
| O=[N+]([O-])c1ccccc1C=NNC(=S)NN=Cc1ccccc1[N+](=O)[O-] | -1.76% |
| O=C(Nc1ccc2c(c1)CCC2)Nc1ccc2c(c1)OCO2 | 1.26% |
| Cc1ccc2cc(C=O)c(Cl)nc2c1 | -0.682% |
| COc1ccc(CN2CCNC(=O)C2CC(=O)NCC2CCOCC2)cc1C (stereo not given) | -0.406% |
| CCCCn1c(-c2cccnc2)nc2cc3[nH]c(=O)c(C(C)C)nc3cc21 | 3.09% |
| Cc1cc(C)cc(NC(=O)C(OC(=O)c2ccc(O)cc2)c2ccccc2)c1 (stereo not given) | -1.09% |
| CCOc1ccccc1N(CC(=O)Nc1ccc(OC)cc1)S(=O)(=O)c1ccccc1 | 0.0168% |
| CCS(=O)(=O)N1CCC(C(=O)NCc2ccc(OC)cc2OC)CC1 | 0.322% |
| O=C(NC1CCCCC1)C(c1ccco1)N(C(=O)c1csnn1)c1cccc(Cl)c1 (stereo not given) | 1.16% |
| O=[N+]([O-])c1ccc(C[n+]2cccc(O)c2)cc1 | -1.12% |
| COc1cc(C(=O)Nc2nnc(C)s2)cc(OC)c1OC | -1.63% |
| O=C(CN1C(=O)CSCC1=O)NCc1ccc(F)cc1 | 0.538% |
| C/C(=N\NC(=O)c1cccc([N+](=O)[O-])c1)c1cccnc1 | -0.627% |
| COc1ccc(CC(=O)Nc2nc(C)cs2)cc1OC | -2.07% |
